Experimental findings from article PMC12529666, “Dysregulation of AGO2-miRNA dynamics underlies the AGO2-associated Lessel–Kreienkamp syndrome” are described below.

Changes are numbered by the printed parent chain.

Sequences and labels used below:
B1: ATACTTTA (ssRNA)
RNA 1: GAGUUCUACAGUCCGACGAUCCCAACAUACUUUACACCUGGAAUUCUCGGGUGCCAA
RNA 2: UGGAGUGUGACAAUGGUGUUUG
DNA 1: GATCGTCGGACTGTAGAACTC
DNA 2: TTGGCACCCGAGAATTCCA
modifications: constant regions annealed to DNA blockers; guide miR-122 5' phosphate
B2: ACATCCTG (ssRNA)
RNA 1: B1 RNA 1 with U28C, C30U, U31C, U32C, A34G
RNA 2: UGGAGUGUGACAAUGGUGUUUG
DNA 1: GATCGTCGGACTGTAGAACTC
DNA 2: TTGGCACCCGAGAATTCCA
modifications: constant regions annealed to DNA blockers; guide miR-122 5' phosphate
B3: ATATTTTA (ssRNA)
RNA 1: B1 RNA 1 with C30U
RNA 2: UGGAGUGUGACAAUGGUGUUUG
DNA 1: GATCGTCGGACTGTAGAACTC
DNA 2: TTGGCACCCGAGAATTCCA
modifications: constant regions annealed to DNA blockers; guide miR-122 5' phosphate
B4: GTGCTCCG (ssRNA)
RNA 1: B1 RNA 1 with A27G, A29G, U32C, U33C, A34G
RNA 2: UGGAGUGUGACAAUGGUGUUUG
DNA 1: GATCGTCGGACTGTAGAACTC
DNA 2: TTGGCACCCGAGAATTCCA
modifications: constant regions annealed to DNA blockers; guide miR-122 5' phosphate
B5: ACATCCCG (ssRNA)
RNA 1: B1 RNA 1 with U28C, C30U, U31C, U32C, U33C, A34G
RNA 2: UGGAGUGUGACAAUGGUGUUUG
DNA 1: GATCGTCGGACTGTAGAACTC
DNA 2: TTGGCACCCGAGAATTCCA
modifications: constant regions annealed to DNA blockers; guide miR-122 5' phosphate
B6: ATGTTTCA (ssRNA)
RNA 1: B1 RNA 1 with A29G, C30U, U33C
RNA 2: UGGAGUGUGACAAUGGUGUUUG
DNA 1: GATCGTCGGACTGTAGAACTC
DNA 2: TTGGCACCCGAGAATTCCA
modifications: constant regions annealed to DNA blockers; guide miR-122 5' phosphate
B7: GCGTCTCA (ssRNA)
RNA 1: B1 RNA 1 with A27G, U28C, A29G, C30U, U31C, U33C
RNA 2: UGGAGUGUGACAAUGGUGUUUG
DNA 1: GATCGTCGGACTGTAGAACTC
DNA 2: TTGGCACCCGAGAATTCCA
modifications: constant regions annealed to DNA blockers; guide miR-122 5' phosphate
B8: ATGCTTCA (ssRNA)
RNA 1: B1 RNA 1 with A29G, U33C
RNA 2: UGGAGUGUGACAAUGGUGUUUG
DNA 1: GATCGTCGGACTGTAGAACTC
DNA 2: TTGGCACCCGAGAATTCCA
modifications: constant regions annealed to DNA blockers; guide miR-122 5' phosphate
B9: ACGCTCCA (ssRNA)
RNA 1: B1 RNA 1 with U28C, A29G, U32C, U33C
RNA 2: UGGAGUGUGACAAUGGUGUUUG
DNA 1: GATCGTCGGACTGTAGAACTC
DNA 2: TTGGCACCCGAGAATTCCA
modifications: constant regions annealed to DNA blockers; guide miR-122 5' phosphate
B10: ACGCTCCG (ssRNA)
RNA 1: B1 RNA 1 with U28C, A29G, U32C, U33C, A34G
RNA 2: UGGAGUGUGACAAUGGUGUUUG
DNA 1: GATCGTCGGACTGTAGAACTC
DNA 2: TTGGCACCCGAGAATTCCA
modifications: constant regions annealed to DNA blockers; guide miR-122 5' phosphate
B11: GTATCCCA (ssRNA)
RNA 1: B1 RNA 1 with A27G, C30U, U31C, U32C, U33C
RNA 2: UGGAGUGUGACAAUGGUGUUUG
DNA 1: GATCGTCGGACTGTAGAACTC
DNA 2: TTGGCACCCGAGAATTCCA
modifications: constant regions annealed to DNA blockers; guide miR-122 5' phosphate
B12: ATGTTCCA (ssRNA)
RNA 1: B1 RNA 1 with A29G, C30U, U32C, U33C
RNA 2: UGGAGUGUGACAAUGGUGUUUG
DNA 1: GATCGTCGGACTGTAGAACTC
DNA 2: TTGGCACCCGAGAATTCCA
modifications: constant regions annealed to DNA blockers; guide miR-122 5' phosphate
B13: ATGCCTCA (ssRNA)
RNA 1: B1 RNA 1 with A29G, U31C, U33C
RNA 2: UGGAGUGUGACAAUGGUGUUUG
DNA 1: GATCGTCGGACTGTAGAACTC
DNA 2: TTGGCACCCGAGAATTCCA
modifications: constant regions annealed to DNA blockers; guide miR-122 5' phosphate
B14: GCACTCTG (ssRNA)
RNA 1: B1 RNA 1 with A27G, U28C, U32C, A34G
RNA 2: UGGAGUGUGACAAUGGUGUUUG
DNA 1: GATCGTCGGACTGTAGAACTC
DNA 2: TTGGCACCCGAGAATTCCA
modifications: constant regions annealed to DNA blockers; guide miR-122 5' phosphate
B15: ACGTTTCA (ssRNA)
RNA 1: B1 RNA 1 with U28C, A29G, C30U, U33C
RNA 2: UGGAGUGUGACAAUGGUGUUUG
DNA 1: GATCGTCGGACTGTAGAACTC
DNA 2: TTGGCACCCGAGAATTCCA
modifications: constant regions annealed to DNA blockers; guide miR-122 5' phosphate
B16: GTATCTCA (ssRNA)
RNA 1: B1 RNA 1 with A27G, C30U, U31C, U33C
RNA 2: UGGAGUGUGACAAUGGUGUUUG
DNA 1: GATCGTCGGACTGTAGAACTC
DNA 2: TTGGCACCCGAGAATTCCA
modifications: constant regions annealed to DNA blockers; guide miR-122 5' phosphate
B17: GCACTTCA (ssRNA)
RNA 1: B1 RNA 1 with A27G, U28C, U33C
RNA 2: UGGAGUGUGACAAUGGUGUUUG
DNA 1: GATCGTCGGACTGTAGAACTC
DNA 2: TTGGCACCCGAGAATTCCA
modifications: constant regions annealed to DNA blockers; guide miR-122 5' phosphate
B18: GTATTTCA (ssRNA)
RNA 1: B1 RNA 1 with A27G, C30U, U33C
RNA 2: UGGAGUGUGACAAUGGUGUUUG
DNA 1: GATCGTCGGACTGTAGAACTC
DNA 2: TTGGCACCCGAGAATTCCA
modifications: constant regions annealed to DNA blockers; guide miR-122 5' phosphate
B19: ATATTTCA (ssRNA)
RNA 1: B1 RNA 1 with C30U, U33C
RNA 2: UGGAGUGUGACAAUGGUGUUUG
DNA 1: GATCGTCGGACTGTAGAACTC
DNA 2: TTGGCACCCGAGAATTCCA
modifications: constant regions annealed to DNA blockers; guide miR-122 5' phosphate

Chain of AGO2 A367P (Q9UKV8 whole entry A367P/S387D/S824A/S828D/S831D/S834A): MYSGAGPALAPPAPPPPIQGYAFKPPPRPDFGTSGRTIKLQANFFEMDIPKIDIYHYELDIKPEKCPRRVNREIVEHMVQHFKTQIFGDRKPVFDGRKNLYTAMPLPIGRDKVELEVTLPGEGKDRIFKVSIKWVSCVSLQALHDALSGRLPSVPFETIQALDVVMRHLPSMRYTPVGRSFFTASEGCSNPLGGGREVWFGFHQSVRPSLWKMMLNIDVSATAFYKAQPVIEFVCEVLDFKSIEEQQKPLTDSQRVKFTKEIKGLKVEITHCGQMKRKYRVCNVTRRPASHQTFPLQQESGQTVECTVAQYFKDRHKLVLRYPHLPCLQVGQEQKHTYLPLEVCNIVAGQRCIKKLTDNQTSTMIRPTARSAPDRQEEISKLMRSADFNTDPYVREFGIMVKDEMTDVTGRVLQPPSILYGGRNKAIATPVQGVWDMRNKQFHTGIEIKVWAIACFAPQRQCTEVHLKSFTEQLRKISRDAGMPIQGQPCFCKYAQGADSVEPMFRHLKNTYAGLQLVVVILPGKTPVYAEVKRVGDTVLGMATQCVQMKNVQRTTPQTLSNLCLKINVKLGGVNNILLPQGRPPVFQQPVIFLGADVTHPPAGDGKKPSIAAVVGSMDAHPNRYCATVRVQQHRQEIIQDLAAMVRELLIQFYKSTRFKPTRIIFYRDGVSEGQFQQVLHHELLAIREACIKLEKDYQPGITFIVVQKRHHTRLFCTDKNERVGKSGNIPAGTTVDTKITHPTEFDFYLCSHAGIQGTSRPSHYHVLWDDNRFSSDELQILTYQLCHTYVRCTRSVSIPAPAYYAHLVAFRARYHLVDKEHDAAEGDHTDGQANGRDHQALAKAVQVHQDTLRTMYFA
Chain of AGO2 F182del (Q9UKV8 other isoform, or with tags, fused parts or gaps S387D;S824A;S828D;S831D;S834A;del182-182): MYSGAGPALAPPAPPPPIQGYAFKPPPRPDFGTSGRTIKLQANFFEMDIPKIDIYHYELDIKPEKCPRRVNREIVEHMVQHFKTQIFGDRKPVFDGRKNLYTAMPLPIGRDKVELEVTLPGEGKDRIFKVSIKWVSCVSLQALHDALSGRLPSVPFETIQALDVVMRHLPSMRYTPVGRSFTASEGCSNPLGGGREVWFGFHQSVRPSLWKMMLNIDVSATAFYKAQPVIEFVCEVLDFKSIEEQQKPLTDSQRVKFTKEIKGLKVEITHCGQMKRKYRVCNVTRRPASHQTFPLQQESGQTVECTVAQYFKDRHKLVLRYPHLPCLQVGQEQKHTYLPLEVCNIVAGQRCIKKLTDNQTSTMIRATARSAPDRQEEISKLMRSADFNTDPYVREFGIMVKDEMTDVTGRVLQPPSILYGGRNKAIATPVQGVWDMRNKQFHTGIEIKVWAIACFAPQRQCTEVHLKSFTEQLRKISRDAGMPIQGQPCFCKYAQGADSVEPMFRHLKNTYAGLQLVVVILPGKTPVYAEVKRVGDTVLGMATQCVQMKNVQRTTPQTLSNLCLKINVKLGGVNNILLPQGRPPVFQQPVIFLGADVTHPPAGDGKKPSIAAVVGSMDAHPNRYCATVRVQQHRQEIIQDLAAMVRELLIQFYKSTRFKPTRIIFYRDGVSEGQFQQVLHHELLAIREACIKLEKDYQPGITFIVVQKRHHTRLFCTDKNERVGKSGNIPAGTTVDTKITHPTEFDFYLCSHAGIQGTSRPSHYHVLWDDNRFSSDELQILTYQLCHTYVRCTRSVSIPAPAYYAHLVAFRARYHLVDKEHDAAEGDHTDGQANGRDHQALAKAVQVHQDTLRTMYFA

In one test the target is AGO2 WT (phosphosite mutant background) (Homo sapiens, UniProt Q9UKV8 1-859, S387D;S824A;S828D;S831D;S834A). Description: RNA Bind-n-Seq (nitrocellulose filter binding and sequencing); miR-122 guide loaded in AGO2; 60 min incubation; 30 mM Tris pH 8.0, 100 mM potassium acetate, 2 mM magnesium acetate, 0.5 mM TCEP, 0.005% NP-40, 0.01 mg/ml yeast tRNA; 3 nM AGO2-miR-122, 100 nM RNA library; 60; high values mean tight binding. The following applies: protein: recombinant; tags: His6 (N-terminal, pFastBac HTA). In a few lines: (§1)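 Fold enrichment is each target's read fraction divided by its read fraction in the input library. Sf9 insect cells expressed His-tagged AGO2 from baculovirus; the protein was loaded with a synthetic guide RNA and purified by Ni-NTA and a biotinylated capture oligo. The bound RNA was extracted, reverse-transcribed, barcode-amplified and sequenced on Illumina.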
Chain of AGO2 WT (phosphosite mutant background) (Q9UKV8 whole entry S387D/S824A/S828D/S831D/S834A): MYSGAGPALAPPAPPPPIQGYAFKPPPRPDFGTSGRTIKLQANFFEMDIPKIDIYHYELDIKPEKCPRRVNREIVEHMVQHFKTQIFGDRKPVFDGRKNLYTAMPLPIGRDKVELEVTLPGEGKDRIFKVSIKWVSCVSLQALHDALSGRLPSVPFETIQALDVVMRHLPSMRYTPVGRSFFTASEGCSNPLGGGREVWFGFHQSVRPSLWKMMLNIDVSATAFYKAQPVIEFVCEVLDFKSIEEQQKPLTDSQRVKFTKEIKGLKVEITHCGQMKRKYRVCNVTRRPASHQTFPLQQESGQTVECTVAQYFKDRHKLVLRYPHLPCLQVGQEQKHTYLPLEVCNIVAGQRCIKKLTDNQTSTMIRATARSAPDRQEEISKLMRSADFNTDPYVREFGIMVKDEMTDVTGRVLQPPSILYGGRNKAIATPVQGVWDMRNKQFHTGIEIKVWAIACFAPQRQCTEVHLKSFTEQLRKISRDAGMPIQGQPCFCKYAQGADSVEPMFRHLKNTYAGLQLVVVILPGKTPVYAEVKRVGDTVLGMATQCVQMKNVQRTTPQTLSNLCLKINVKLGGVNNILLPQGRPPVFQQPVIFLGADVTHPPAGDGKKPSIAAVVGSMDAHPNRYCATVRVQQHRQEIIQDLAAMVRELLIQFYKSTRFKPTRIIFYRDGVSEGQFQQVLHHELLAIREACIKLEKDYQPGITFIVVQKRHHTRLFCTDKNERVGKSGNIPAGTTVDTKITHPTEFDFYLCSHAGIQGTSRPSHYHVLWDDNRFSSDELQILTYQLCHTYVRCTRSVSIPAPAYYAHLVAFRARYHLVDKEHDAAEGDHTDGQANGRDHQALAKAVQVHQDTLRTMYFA
Regarding B1, the binding signal was 0.121 fold enrichment over input.
The same measure, in the same setting: next, B2: 0.144 fold enrichment over input; B3: 0.127 fold enrichment over input.
Take B4: the binding signal was 0.149 fold enrichment over input.
The same measure, in the same setting: the result for B5 reads 0.128 fold enrichment over input.
The same measure, in the same setting: the result for B6 reads 0.125 fold enrichment over input; that for B7, 0.14 fold enrichment over input; that for B8, 0.135 fold enrichment over input.
As for B9, the binding signal is 5.29 fold enrichment over input.
Still for that read-out and setting: next, B10: 3.15 fold enrichment over input.
The same measure, in the same setting: next, B11: 0.162 fold enrichment over input.
Same read-out and setting: the result for B12 reads 0.148 fold enrichment over input; that for B13, 0.127 fold enrichment over input; that for B14, 0.143 fold enrichment over input.
As for B15, the binding signal was 0.146 fold enrichment over input.
Take B16: the binding signal was 0.141 fold enrichment over input.
Same read-out and setting: the result for B17 reads 0.149 fold enrichment over input.
On the same count and under the same terms, the result for B18 reads 0.136 fold enrichment over input; that for B19, 0.141 fold enrichment over input.

Another test deals with AGO2 L192P (Homo sapiens, UniProt Q9UKV8 1-859, L192P;S387D;S824A;S828D;S831D;S834A). The description is as above. The settings on record: protein: recombinant; tags: His6 (N-terminal, pFastBac HTA). In a few lines: as §1
Chain of AGO2 L192P (Q9UKV8 whole entry L192P/S387D/S824A/S828D/S831D/S834A): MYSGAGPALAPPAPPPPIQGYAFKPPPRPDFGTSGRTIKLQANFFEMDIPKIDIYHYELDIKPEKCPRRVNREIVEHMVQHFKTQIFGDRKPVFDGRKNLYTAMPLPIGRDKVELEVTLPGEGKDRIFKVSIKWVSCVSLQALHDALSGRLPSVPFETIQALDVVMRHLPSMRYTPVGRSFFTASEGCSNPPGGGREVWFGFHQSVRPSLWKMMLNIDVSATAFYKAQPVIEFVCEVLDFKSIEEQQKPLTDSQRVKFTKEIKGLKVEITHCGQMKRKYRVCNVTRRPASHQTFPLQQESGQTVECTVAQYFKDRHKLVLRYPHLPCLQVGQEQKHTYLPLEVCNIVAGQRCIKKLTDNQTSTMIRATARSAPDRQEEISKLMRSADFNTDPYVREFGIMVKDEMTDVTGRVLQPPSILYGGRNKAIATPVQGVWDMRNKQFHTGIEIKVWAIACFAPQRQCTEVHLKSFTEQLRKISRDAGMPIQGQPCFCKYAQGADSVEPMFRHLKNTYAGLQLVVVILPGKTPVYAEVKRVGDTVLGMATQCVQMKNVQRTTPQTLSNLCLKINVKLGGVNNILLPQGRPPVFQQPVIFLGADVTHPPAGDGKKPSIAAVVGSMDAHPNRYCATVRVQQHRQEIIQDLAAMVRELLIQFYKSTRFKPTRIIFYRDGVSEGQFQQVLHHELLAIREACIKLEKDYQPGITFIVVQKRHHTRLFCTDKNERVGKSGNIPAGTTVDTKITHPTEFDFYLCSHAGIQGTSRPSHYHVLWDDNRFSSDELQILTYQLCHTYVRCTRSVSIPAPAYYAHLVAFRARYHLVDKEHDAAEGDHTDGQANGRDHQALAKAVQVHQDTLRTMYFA
Consider B1, for which the binding signal was 0.536 fold enrichment over input.
Same read-out and setting: next, B2: 0.376 fold enrichment over input; B3: 0.509 fold enrichment over input.
Still for that read-out and setting: next, B4: 0.546 fold enrichment over input.
With B5, the binding signal is 0.38 fold enrichment over input.
In the case of B6, the binding signal is 0.54 fold enrichment over input.
For B7, the binding signal is 0.529 fold enrichment over input.
In the case of B8, the binding signal is 0.573 fold enrichment over input.
On the same count and under the same terms, next, B9: 12.3 fold enrichment over input; B10: 10.8 fold enrichment over input; B11: 0.517 fold enrichment over input.
Consider B12, for which the binding signal was 0.552 fold enrichment over input.
Regarding B13, the binding signal is 0.547 fold enrichment over input.
Still for that read-out and setting: the result for B14 reads 0.491 fold enrichment over input; that for B15, 0.656 fold enrichment over input; that for B16, 0.597 fold enrichment over input.
Still for that read-out and setting: next, B17: 0.575 fold enrichment over input.
Still for that read-out and setting: the result for B18 reads 0.545 fold enrichment over input.
Turning to B19, the binding signal was 0.626 fold enrichment over input.

For another test, the target named is AGO2 A367P (Homo sapiens, UniProt Q9UKV8 1-859, A367P;S387D;S824A;S828D;S831D;S834A). The test is described as above. The settings on record: protein: recombinant; tags: His6 (N-terminal, pFastBac HTA). In a few lines:
as §1
As for B1, the binding signal was 0.174 fold enrichment over input.
Turning to B2, the binding signal was 0.171 fold enrichment over input.
On the same count and under the same terms, next, B3: 0.189 fold enrichment over input; B4: 0.535 fold enrichment over input; B5: 0.158 fold enrichment over input.
On the same count and under the same terms, the result for B6 reads 0.311 fold enrichment over input; that for B7, 0.271 fold enrichment over input; that for B8, 0.309 fold enrichment over input.
Still for that read-out and setting: the result for B9 reads 13.1 fold enrichment over input; that for B10, 14 fold enrichment over input; that for B11, 0.408 fold enrichment over input.
As to B12, the binding signal was 0.299 fold enrichment over input.
On the same count and under the same terms, next, B13: 0.307 fold enrichment over input; B14: 0.33 fold enrichment over input; B15: 0.363 fold enrichment over input.
Same read-out and setting: next, B16: 0.455 fold enrichment over input; B17: 0.348 fold enrichment over input; B18: 0.337 fold enrichment over input.
Still for that read-out and setting: next, B19: 0.373 fold enrichment over input.

In the next test the target is AGO2 T357M (Homo sapiens, UniProt Q9UKV8 1-859, T357M;S387D;S824A;S828D;S831D;S834A). Described as above. The settings on record: protein: recombinant; tags: His6 (N-terminal, pFastBac HTA). In a few lines: as §1
Chain of AGO2 T357M (Q9UKV8 whole entry T357M/S387D/S824A/S828D/S831D/S834A): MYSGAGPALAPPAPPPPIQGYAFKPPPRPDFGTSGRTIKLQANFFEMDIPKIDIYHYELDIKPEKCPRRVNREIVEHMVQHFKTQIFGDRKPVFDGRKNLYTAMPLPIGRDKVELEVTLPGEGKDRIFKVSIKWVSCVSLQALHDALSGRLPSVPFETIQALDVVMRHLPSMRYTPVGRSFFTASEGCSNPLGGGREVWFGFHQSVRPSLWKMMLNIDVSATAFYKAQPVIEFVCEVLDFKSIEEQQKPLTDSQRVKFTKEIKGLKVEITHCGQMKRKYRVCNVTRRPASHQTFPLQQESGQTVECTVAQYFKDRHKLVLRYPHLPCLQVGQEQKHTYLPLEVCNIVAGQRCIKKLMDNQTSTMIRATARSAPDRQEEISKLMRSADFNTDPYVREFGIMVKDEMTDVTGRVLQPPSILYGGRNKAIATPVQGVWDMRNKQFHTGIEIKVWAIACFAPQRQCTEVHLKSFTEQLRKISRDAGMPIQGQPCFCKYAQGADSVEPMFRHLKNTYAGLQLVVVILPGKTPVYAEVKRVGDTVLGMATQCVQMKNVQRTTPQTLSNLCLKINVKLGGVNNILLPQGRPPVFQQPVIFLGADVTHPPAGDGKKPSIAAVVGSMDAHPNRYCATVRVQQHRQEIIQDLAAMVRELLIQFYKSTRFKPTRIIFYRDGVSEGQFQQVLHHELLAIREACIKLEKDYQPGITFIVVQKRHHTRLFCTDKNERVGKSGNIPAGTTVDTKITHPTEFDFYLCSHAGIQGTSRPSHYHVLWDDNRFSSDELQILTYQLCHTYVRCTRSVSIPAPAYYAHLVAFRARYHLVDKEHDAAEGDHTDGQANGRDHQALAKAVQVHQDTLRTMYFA
As to B1, the binding signal was 0.643 fold enrichment over input.
As to B2, the binding signal was 0.475 fold enrichment over input.
The same measure, in the same setting: next, B3: 0.697 fold enrichment over input.
Same read-out and setting: next, B4: 0.617 fold enrichment over input; B5: 0.471 fold enrichment over input; B6: 0.58 fold enrichment over input.
On the same count and under the same terms, next, B7: 0.646 fold enrichment over input; B8: 0.582 fold enrichment over input.
As for B9, the binding signal is 2.94 fold enrichment over input.
The same measure, in the same setting: next, B10: 1.98 fold enrichment over input; B11: 0.614 fold enrichment over input; B12: 0.682 fold enrichment over input.
Same read-out and setting: the result for B13 reads 0.637 fold enrichment over input.
Same read-out and setting: the result for B14 reads 0.457 fold enrichment over input.
With B15, the binding signal is 0.572 fold enrichment over input.
Turning to B16, the binding signal is 0.579 fold enrichment over input.
The same measure, in the same setting: the result for B17 reads 0.655 fold enrichment over input; that for B18, 0.647 fold enrichment over input.
The same measure, in the same setting: next, B19: 0.697 fold enrichment over input.

A further test concerns the target AGO2 F182del (Homo sapiens, UniProt Q9UKV8 1-859, S387D;S824A;S828D;S831D;S834A;del182-182). The description is as above. The settings on record: protein: recombinant; tags: His6 (N-terminal, pFastBac HTA). In a few lines: as §1
On to B2, for which the binding signal is 0.153 fold enrichment over input.
Same read-out and setting: the result for B4 reads 0.426 fold enrichment over input; that for B5, 0.144 fold enrichment over input.
Still for that read-out and setting: the result for B6 reads 0.814 fold enrichment over input.
Still for that read-out and setting: the result for B7 reads 0.747 fold enrichment over input.
For the molecule B8, the binding signal was 0.842 fold enrichment over input.
For the molecule B9, the binding signal is 16.9 fold enrichment over input.
On the same count and under the same terms, the result for B10 reads 15.2 fold enrichment over input.
Still for that read-out and setting: the result for B11 reads 0.832 fold enrichment over input; that for B12, 0.701 fold enrichment over input.
Still for that read-out and setting: next, B13: 0.9 fold enrichment over input; B14: 0.887 fold enrichment over input; B15: 1.44 fold enrichment over input.
As for B16, the binding signal is 1.35 fold enrichment over input.
Take B17: the binding signal is 0.82 fold enrichment over input.
Consider B18, for which the binding signal was 0.805 fold enrichment over input.
Regarding B19, the binding signal was 1.09 fold enrichment over input.
